According to the supplement of paper PMC10382584, “Macrocyclization of linear molecules by deep learning to facilitate macrocyclic drug candidates discovery” (Nature Communications, 2023):

compound: Cc1cnc(Nc2ccc(OCCN3CCCC3)cc2)nc1Nc1cccc(S(=O)(=O)NC(C)(C)C)c1 [Fedratinib]; experiment: percent of DMSO control binding (KINOMEscan); higher = weaker binding / less inhibition; extreme values may be limits of the assay; settings: concentration: 100 nM

Sequence of UniProt P08069 (P08069 whole entry, looked up): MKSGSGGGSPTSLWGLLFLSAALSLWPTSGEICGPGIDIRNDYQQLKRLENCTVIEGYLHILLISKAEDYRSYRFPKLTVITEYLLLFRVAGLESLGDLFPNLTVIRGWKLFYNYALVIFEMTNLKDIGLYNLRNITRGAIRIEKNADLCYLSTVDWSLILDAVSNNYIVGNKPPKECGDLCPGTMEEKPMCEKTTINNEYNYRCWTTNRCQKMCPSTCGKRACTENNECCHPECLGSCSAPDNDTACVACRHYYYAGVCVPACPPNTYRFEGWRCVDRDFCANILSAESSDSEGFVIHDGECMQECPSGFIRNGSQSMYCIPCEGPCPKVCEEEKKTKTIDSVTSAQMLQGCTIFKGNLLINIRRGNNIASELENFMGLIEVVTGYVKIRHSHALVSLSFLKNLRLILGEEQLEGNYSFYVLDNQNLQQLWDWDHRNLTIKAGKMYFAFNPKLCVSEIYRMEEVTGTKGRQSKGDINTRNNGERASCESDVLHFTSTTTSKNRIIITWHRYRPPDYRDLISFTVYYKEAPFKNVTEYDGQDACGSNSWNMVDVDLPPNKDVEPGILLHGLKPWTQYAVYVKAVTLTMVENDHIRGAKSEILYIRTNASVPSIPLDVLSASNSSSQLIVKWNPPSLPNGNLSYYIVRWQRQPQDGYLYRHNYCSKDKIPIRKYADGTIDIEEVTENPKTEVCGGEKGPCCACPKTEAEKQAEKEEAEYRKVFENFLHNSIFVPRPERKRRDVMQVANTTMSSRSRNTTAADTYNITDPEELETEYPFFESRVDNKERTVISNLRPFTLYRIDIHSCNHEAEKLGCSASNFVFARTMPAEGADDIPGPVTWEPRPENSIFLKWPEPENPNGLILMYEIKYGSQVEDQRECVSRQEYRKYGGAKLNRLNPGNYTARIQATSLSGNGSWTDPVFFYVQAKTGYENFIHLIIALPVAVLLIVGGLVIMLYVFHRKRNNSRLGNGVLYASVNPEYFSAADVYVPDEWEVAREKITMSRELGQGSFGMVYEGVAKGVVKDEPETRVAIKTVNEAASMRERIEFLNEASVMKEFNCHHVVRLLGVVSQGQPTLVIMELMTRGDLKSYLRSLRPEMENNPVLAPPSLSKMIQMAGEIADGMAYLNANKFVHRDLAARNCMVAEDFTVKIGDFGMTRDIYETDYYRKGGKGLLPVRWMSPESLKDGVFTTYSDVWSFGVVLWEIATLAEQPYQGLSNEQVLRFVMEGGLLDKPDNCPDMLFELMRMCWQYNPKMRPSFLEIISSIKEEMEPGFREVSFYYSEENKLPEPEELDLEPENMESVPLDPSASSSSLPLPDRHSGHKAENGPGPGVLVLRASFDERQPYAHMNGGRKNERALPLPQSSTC
Sequence of UniProt Q04759 (Q04759 whole entry, looked up): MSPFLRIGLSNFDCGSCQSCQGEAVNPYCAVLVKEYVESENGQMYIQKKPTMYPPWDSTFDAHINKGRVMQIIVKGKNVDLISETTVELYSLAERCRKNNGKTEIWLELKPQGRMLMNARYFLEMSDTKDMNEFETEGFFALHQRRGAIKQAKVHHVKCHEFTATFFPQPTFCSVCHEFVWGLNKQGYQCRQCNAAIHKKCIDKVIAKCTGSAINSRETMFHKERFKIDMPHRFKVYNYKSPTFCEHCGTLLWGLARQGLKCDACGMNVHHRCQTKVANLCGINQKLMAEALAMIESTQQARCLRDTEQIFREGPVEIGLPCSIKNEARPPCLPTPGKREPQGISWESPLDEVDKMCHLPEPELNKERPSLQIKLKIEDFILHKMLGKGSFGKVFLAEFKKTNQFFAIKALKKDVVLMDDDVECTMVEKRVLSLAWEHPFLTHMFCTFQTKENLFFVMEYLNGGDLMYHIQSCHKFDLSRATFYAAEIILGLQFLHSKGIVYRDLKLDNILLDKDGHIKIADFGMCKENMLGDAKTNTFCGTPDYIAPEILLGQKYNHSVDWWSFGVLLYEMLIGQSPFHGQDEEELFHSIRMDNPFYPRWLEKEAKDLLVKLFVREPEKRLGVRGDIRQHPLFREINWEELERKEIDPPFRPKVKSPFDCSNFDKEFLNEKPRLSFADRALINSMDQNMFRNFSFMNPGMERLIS
Sequence of UniProt P08631 (P08631 whole entry, looked up): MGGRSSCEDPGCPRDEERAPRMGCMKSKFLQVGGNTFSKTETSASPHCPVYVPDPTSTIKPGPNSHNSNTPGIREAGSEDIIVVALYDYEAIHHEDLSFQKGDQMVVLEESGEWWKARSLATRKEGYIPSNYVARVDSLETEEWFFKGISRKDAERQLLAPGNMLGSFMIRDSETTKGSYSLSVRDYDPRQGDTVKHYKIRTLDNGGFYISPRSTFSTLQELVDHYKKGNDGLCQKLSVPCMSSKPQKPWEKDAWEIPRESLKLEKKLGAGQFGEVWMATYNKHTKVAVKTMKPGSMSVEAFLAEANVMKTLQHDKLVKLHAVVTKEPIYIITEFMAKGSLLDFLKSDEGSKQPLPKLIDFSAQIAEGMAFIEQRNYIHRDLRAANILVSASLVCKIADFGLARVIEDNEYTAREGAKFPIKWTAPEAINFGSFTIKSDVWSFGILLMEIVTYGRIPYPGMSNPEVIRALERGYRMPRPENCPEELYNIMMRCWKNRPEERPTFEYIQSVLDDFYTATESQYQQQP
Sequence of UniProt Q15418 (Q15418 whole entry, looked up): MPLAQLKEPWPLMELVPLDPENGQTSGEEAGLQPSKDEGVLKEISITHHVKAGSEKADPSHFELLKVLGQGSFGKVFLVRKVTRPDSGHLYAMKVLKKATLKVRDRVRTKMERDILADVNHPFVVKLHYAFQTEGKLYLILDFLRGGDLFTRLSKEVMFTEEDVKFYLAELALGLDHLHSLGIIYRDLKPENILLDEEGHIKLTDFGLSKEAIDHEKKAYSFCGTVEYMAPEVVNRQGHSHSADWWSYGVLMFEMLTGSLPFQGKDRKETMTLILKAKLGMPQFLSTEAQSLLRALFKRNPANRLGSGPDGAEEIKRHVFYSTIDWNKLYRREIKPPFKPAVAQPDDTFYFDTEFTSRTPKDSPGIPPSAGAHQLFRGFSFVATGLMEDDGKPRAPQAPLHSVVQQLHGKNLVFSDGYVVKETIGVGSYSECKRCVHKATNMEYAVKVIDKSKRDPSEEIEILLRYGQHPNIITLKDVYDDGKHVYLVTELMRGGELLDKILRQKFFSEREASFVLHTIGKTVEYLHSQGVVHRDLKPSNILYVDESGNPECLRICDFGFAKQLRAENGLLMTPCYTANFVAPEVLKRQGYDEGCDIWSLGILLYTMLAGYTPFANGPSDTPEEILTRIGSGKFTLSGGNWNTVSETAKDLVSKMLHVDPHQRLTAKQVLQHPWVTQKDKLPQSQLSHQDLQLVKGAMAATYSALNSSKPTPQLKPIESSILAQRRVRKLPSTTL
Sequence of UniProt P0C264 (P0C264 whole entry): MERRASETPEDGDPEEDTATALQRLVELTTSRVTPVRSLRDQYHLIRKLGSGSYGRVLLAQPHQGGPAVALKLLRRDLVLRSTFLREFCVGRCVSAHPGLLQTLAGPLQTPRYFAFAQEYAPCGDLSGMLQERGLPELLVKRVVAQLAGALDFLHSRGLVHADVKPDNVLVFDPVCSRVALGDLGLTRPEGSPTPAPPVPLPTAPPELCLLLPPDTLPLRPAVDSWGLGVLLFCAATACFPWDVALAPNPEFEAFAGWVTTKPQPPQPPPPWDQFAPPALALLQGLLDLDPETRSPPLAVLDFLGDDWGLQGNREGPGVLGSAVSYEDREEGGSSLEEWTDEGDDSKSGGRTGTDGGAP
Sequence of UniProt P22455 (P22455 whole entry, looked up): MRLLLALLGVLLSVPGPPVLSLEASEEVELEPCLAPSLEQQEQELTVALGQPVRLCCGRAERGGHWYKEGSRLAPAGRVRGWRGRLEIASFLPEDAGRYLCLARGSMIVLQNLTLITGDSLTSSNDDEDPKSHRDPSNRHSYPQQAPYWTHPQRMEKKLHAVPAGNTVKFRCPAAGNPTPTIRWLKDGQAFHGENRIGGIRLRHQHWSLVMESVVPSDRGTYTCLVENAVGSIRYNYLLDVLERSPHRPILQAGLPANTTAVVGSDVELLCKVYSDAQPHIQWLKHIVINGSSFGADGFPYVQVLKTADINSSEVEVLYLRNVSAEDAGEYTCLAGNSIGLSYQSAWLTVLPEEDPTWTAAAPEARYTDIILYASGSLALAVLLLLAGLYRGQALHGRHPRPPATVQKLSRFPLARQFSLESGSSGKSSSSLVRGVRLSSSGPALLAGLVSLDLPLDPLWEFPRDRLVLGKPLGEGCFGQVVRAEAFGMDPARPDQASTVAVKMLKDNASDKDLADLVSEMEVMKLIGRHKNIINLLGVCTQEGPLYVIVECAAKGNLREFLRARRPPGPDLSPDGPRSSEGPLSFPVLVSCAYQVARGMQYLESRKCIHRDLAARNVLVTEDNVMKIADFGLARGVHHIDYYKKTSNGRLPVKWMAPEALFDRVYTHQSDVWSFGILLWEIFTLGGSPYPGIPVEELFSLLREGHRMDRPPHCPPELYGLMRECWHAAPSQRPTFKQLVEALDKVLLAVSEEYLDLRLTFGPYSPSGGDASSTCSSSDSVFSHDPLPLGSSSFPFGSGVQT
Sequence of UniProt Q13131 (Q13131 whole entry, looked up): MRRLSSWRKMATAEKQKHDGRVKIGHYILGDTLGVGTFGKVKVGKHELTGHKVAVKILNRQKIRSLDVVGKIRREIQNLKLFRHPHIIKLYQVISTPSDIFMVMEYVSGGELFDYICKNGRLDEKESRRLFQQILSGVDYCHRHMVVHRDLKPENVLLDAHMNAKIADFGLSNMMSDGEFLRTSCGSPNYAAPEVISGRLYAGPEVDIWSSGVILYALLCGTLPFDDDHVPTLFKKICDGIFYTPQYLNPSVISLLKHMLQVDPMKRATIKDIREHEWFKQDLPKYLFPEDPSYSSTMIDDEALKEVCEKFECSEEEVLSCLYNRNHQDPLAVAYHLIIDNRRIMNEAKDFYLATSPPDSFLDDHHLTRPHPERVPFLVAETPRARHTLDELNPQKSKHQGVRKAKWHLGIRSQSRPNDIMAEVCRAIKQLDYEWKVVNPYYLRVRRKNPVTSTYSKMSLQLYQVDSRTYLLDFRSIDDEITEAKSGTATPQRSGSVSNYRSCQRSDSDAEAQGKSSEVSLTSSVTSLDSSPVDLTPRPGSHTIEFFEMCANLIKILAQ

Row | Target | percent of DMSO control binding [%]
1 | MEK1 (UniProt Q02750) | 62
2 | PRKCQ (UniProt Q04759) | 100
3 | PKN2 (UniProt Q16513) | 100
4 | HIPK2 (UniProt Q9H2X6) | 79
5 | ALK(C1156Y) (UniProt Q9UM73) | 57
6 | FGFR4 (UniProt P22455) | 100
7 | VRK2 (UniProt Q86Y07) | 63
8 | MLK2 (UniProt Q02779) | 78
9 | TYK2(JH1domain-catalytic) (UniProt P29597) | 8.8
10 | EGFR(T790M) (UniProt P00533) | 100
11 | CDC2L5 (UniProt Q14004) | 78
12 | PIP5K1A (UniProt Q99755) | 17
13 | EPHA1 (UniProt P21709) | 60
14 | LYN (UniProt P07948) | 100
15 | TNNI3K (UniProt Q59H18) | 97
16 | AMPK-alpha1 (UniProt Q13131) | 100
17 | STK36 (UniProt Q9NRP7) | 100
18 | PFTAIRE2 (UniProt Q96Q40) | 100
19 | PIK4CB (UniProt Q9UBF8) | 97

Row | Target | percent of DMSO control binding [%]
20 | IGF1R (UniProt P08069) | 100
21 | CTK (UniProt P42679) | 74
22 | ERBB2 (UniProt P04626) | 73
23 | MAP3K4 (UniProt Q9Y6R4) | 77
24 | HCK (UniProt P08631) | 100
25 | BTK (UniProt Q06187) | 87
26 | SgK110 (UniProt P0C264) | 100
27 | PFCDPK1(P.falciparum) | 100
28 | FLT4 (UniProt P35916) | 100
29 | PAK4 (UniProt O96013) | 100
30 | LTK (UniProt P29376) | 100
31 | ROS1 (UniProt P08922) | 88
32 | RSK1(Kin.Dom.1-N-terminal) (UniProt Q15418) | 89
33 | AMPK-alpha2 (UniProt P54646) | 100
34 | BRK (UniProt Q13882) | 87
35 | PRKCH | 100
36 | PFTK1 (UniProt O94921) | 100
37 | SYK (UniProt P43405) | 100
38 | INSRR (UniProt P14616) | 100
